According to PubChem BioAssay (NCI):
This is part of a sample that, as a whole, favours compounds with a hit. Of some 83,000 tested, about 20% had one in any assay.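 Percent growth is the endpoint: 0 to 100 indicates growth inhibition (40 means 60% inhibition), 0 means no net growth, and negative values indicate cell death.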 The source made the active and inactive calls. The calls were made as follows: active = growth percent below 10; inactive = the rest.

system: HL-60(TB) leukemia; assay: NCI-60 one-dose screen, 48 h (100 = growth as untreated, 0 = no growth, -100 = all killed); settings: 10 µM unless noted

Row | SMILES | growth
1 | COc1ccc2c(c1)c(/C=N/Nc1ccnc3cc(Cl)ccc13)cn2C | -52.2% (active)
2 | O=S(=O)(NCCNc1nccc(-n2cnc3ccccc32)n1)c1ccc(Cl)cc1 | 113% (inactive)
3 | COc1cc(OC)cc(C(=O)Nc2cccc(C#Cc3cccc4[nH]nc(N)c34)c2)c1 | 1.62% (active)
4 | NS(=O)(=O)c1nnc(/N=C/c2c(O)[nH]c3ccccc23)s1 | 123% (inactive)
5 | O=C(NCCCNc1cc(-c2cn(-c3ccccc3)nc2-c2cccc(O)c2)ccn1)Nc1ccc(F)cc1 | 1.09% (active)
6 | O=C(Cn1cc[n+](CC(=O)c2ccc(-c3ccccc3)cc2)c1)Nc1cccc2cccnc12 | 14.5% (inactive)
7 | O=S(=O)(Nc1cc(Cl)cc(Cl)c1)c1ccc(-c2cnc(C3CC3)o2)cc1 | 8.29% (active)
8 | CCNC(=O)Oc1ccc(/C(=C(/C)c2ccc(Cl)cc2)c2ccc(OCCN3CCCC3)cc2)cc1 | 56.2% (inactive)
9 | CCN1CCN(S(=O)(=O)c2oc(-c3ccc(Cl)cc3)nc2C#N)CC1 | 7.25% (active)
10 | Brc1cccc(-c2cc(-c3cnc4c(c3)OCCO4)n[nH]2)c1 | 21.2% (inactive)
11 | C=C(C=O)[C@@H]1CC[C@]2(CO)CC[C@]3(C)[C@H](CC[C@@H]4[C@@]5(C)CCCNC(C)(C)[C@@H]5CC[C@]43C)[C@@H]12 | -10.2% (active)
12 | C[C@H](CCC(=O)NCc1ccc(C(=O)Nc2ccccc2N)cc1)[C@H]1CC[C@H]2[C@@H]3[C@@H](O)C[C@@H]4C[C@H](O)CC[C@]4(C)[C@H]3CC[C@]12C | 0.73% (active)
13 | COc1cc(/C=C/C(=O)c2cc(OC)c(OC)c(OC)c2)ccc1Oc1nc(NCCO)nc(N2CCOCC2)n1 | -5.23% (active)
14 | COc1ccc2[nH]cc(-c3cc(N)n4nc(-c5c[nH]c6ccc(OC)cc56)cc4n3)c2c1 | -46.1% (active)
15 | CCO/C=N/C1=C(C#N)C(c2ccc(OC)cc2)c2sc3c(CC)cccc3c2O1 (stereo not given) | 9.99% (active)
16 | C[C@@H]1C[C@H]2C(=O)O[C@@H](C)C(NC(=O)[C@H](Cc3cc(F)cc(F)c3)NC(=O)Nc3ccc(Cl)cc3F)C(=O)N3CCC[C@H]3C(=O)N3CCCC[C@H]3C(=O)N[C@@H](CO)C(=O)N2C1 (stereo not given in full) | 13.5% (inactive)
17 | O=C(CSc1nnc(-c2ccc(Cl)cc2)n1-c1ccccc1)Nc1ccccc1Cl | 91.8% (inactive)
18 | CC(C)NC(=O)c1cc(-c2ccc(NC(=O)Nc3ccc(N4CCOCC4)c(C(F)(F)F)c3)cc2)nc2cccnc12 | 12.6% (inactive)
19 | COc1cc(/C=C/C(=O)c2ccc(NC(=O)CSc3nnc(-c4ccc5nc(-c6ccccc6)[nH]c5c4)o3)cc2)cc(OC)c1OC | 69% (inactive)
20 | N#Cc1c(Nc2ccccc2)nn2c(-c3ccc([N+](=O)[O-])cc3)ccnc12 | 93.9% (inactive)

Row | SMILES | growth
21 | Cc1cccc2sc(/N=C(\N)C(Cl)(Cl)Cl)nc12 | 103% (inactive)
22 | COc1cc(Cn2cc3c(c2)-c2onc(CN4CCOCC4)c2CC3)cc(OC)c1OC | 99.9% (inactive)
23 | Cc1ccccc1NC1CC(=O)N(c2ccc(Cl)cc2Cl)C1=O (stereo not given) | 102% (inactive)
24 | N#Cc1cccc(-c2cc(-c3ccc4c(c3)OCCO4)[nH]n2)c1 | 6.12% (active)
25 | CC(=O)O[C@@H]1C(=O)N(c2cnccn2)[C@H]1c1ccccc1[N+](=O)[O-] | -30.4% (active)
26 | C#Cc1nc(/C=C\CCCCCCC(=O)NO)cs1 | -53.8% (active)
27 | O=C(CN1CCN(c2cc(=O)n(-c3ccccc3)c3ccccc23)CC1)Nc1ccc([N+](=O)[O-])cc1 | 85% (inactive)
28 | Cc1ccc(NC(=O)c2ccc(CN3CCN(C)CC3)c(I)c2)cc1Oc1ccc(-c2[nH]nc3ncnc(N)c23)cc1 | 118% (inactive)
29 | N#Cc1cnc2ccc(-c3cnc4n[nH]nc4c3)cc2c1N1CCc2cc(F)c(Cl)cc21 | 20.2% (inactive)
30 | Oc1cccc2ccc(-c3nnc(SCc4ccc(O)c5ncccc45)o3)nc12 | 13.7% (inactive)
31 | CC(Nc1ncnc2ccc(-c3cnc4cnccn34)cc12)c1ccccc1 (stereo not given) | 52.4% (inactive)
32 | CC1(C)CC[C@]2(C(=O)O)CC[C@]3(C)C(=CC[C@@H]4[C@@]5(C)CC[C@H](NOCCCN)C(C)(C)[C@@H]5CC[C@]43C)[C@@H]2C1 | 20.2% (inactive)
33 | O=S(=O)(Oc1ccc(-c2nnc(Nc3ccccc3)s2)cc1)C(F)(F)C(F)(F)C(F)(F)C(F)(F)C(F)(F)C(F)(F)F | 70.6% (inactive)
34 | N#Cc1nc(-c2ccccc2)oc1S(N)(=O)=O | 27.1% (inactive)
35 | COc1ccc(NC(=O)CSc2nnc(-c3ccc4nc(-c5ccccc5)[nH]c4c3)o2)cc1 | 101% (inactive)
36 | O=C(CN1CCN(c2cc(=O)n(-c3ccccc3)c3ccccc23)CC1)Nc1nc(-c2ccc(Cl)cc2)cs1 | 26.2% (inactive)
37 | CCN(CC)CCCC(C)NCC(=O)NC(c1ccc2c(c1)OCO2)c1cc(Cl)c2cccnc2c1O (stereo not given) | 7.29% (active)
38 | COc1ccc(-c2nc(C(Cl)Cl)nc3cc(-c4ccccc4)nn23)cc1 | -7.77% (active)
39 | COc1ccc(/C(N)=N/C(N)=N/c2nc3ccccc3s2)cc1 | 108% (inactive)
40 | CC(C)c1nn(-c2ccccc2)c(N2CCCCC2)c1/C=N/NC(N)=S | 98.4% (inactive)
